Assay results: the supplement of paper PMC10646978
± gives the standard deviation.

Tests used:
Settings in all cases: modulator concentration 10 µM
[1] = test system: RAW-Dual (murine macrophage reporter line); assay: NF-kB reporter (SEAP) activity fold change vs agonist alone; higher = enhanced NF-kB activity
Procedure, shortened: (§1)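 In 384-well plates holding 50 000 RAW-Dual murine macrophage reporter cells per well, compound at 10 μM final was pre-incubated for 1 hour at 37 °C, after which a PRR agonist was added overnight. Supernatant SEAP read with QUANTI-Blue at 620 nm absorbance reported NF-κB, and Lucia luciferase read with QUANTI-Luc luminescence reported IRF. Fold change values come from dividing each reporter signal by the mean of agonist-only control wells on the same plate, averaged over replicate plates with propagated errors.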

[2] = test system: RAW-Dual (murine macrophage reporter line); assay: IRF reporter (Lucia luciferase) activity fold change vs agonist alone; higher = enhanced IRF activity
Procedure, shortened: as §1

[3] = test system: RAW-Dual (murine macrophage reporter line); assay: viability score (confluency relative to resting cells, overnight) (fraction); higher = more viable, active = viable (0.7 or more)
Procedure, shortened: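 Two confluency masks, generated with IncuCyte software over all imaged wells, were applied to IncuCyte images of RAW-Dual macrophages. The cells, in 384-well plates, had been exposed overnight to 10 μM final compound. The viability score is confluency as a fraction of resting cells, and a compound met the cutoff only with both masks above 70% of resting cells.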

[4] = agonist: CpG ODN 1826 0.5 ug/mL

CCCOc1cccc(C(=O)Nc2cccc(S(N)(=O)=O)c2)c1
NF-kB reporter [1, 4]: 1.11 ± 0.13 | NF-kB reporter ([1]; agonist: LPS 0.1 ug/mL): 0.97 ± 0.057 | NF-kB reporter ([1]; agonist: MPLA […]): 0.945 ± 0.058 | IRF reporter ([2]; agonist: 3'3'-cGAMP 10 ug/mL): 0.918 ± 0.039 | IRF reporter ([2]; agonist: LPS 0.1 ug/mL): 1.39 ± 0.14 | IRF reporter ([2]; agonist: MPLA […]): 1.05 ± 0.27 | viability score [3]: 1 (active)

COc1ccc(C2CC(=O)c3c(O)cc(O)cc3O2)cc1O (stereo not drawn)
NF-kB reporter [1, 4]: 1.43 ± 0.35 | NF-kB reporter ([1]; agonist: LPS 0.1 ug/mL): 1.14 ± 0.064 | NF-kB reporter ([1]; agonist: MPLA […]): 1.15 ± 0.073 | IRF reporter ([2]; agonist: 3'3'-cGAMP 10 ug/mL): 0.845 ± 0.028 | IRF reporter ([2]; agonist: LPS 0.1 ug/mL): 1.14 ± 0.21 | IRF reporter ([2]; agonist: MPLA […]): 1.1 ± 0.1 | viability score [3]: 1 (active)

Ic1ccc(OCCCOc2ncnc3ccccc23)cc1
NF-kB reporter [1, 4]: 0.781 ± 0.069 | NF-kB reporter ([1]; agonist: LPS 0.1 ug/mL): 0.931 ± 0.045 | NF-kB reporter ([1]; agonist: MPLA […]): 1.14 ± 0.12 | IRF reporter ([2]; agonist: 3'3'-cGAMP 10 ug/mL): 0.963 ± 0.05 | IRF reporter ([2]; agonist: LPS 0.1 ug/mL): 1.39 ± 0.095 | IRF reporter ([2]; agonist: MPLA […]): 1.6 ± 0.2 | viability score [3]: 1.02 (active)

O=C(CN(CCc1ccccc1)S(=O)(=O)c1ccc(Cl)cc1)NCc1ccncc1
NF-kB reporter [1, 4]: 1.03 ± 0.19 | NF-kB reporter ([1]; agonist: LPS 0.1 ug/mL): 0.976 ± 0.076 | NF-kB reporter ([1]; agonist: MPLA […]): 0.941 ± 0.12 | IRF reporter ([2]; agonist: 3'3'-cGAMP 10 ug/mL): 0.954 ± 0.025 | IRF reporter ([2]; agonist: LPS 0.1 ug/mL): 1.17 ± 0.11 | IRF reporter ([2]; agonist: MPLA […]): 1.16 ± 0.26 | viability score [3]: 1.01 (active)

COc1ccc(C=CC(=O)Nc2ccc([N+](=O)[O-])cc2)cc1Br
NF-kB reporter [1, 4]: 1.06 ± 0.17 | NF-kB reporter ([1]; agonist: LPS 0.1 ug/mL): 0.991 ± 0.14 | NF-kB reporter ([1]; agonist: MPLA […]): 0.905 ± 0.11 | IRF reporter ([2]; agonist: 3'3'-cGAMP 10 ug/mL): 0.996 ± 0.044 | IRF reporter ([2]; agonist: LPS 0.1 ug/mL): 1.28 ± 0.18 | IRF reporter ([2]; agonist: MPLA […]): 1.43 ± 0.42 | viability score [3]: 1.01 (active)

COc1ccccc1C=C(C#N)c1nc(-c2cc3cc(Br)ccc3oc2=O)cs1
NF-kB reporter [1, 4]: 0.951 ± 0.08 | NF-kB reporter ([1]; agonist: LPS 0.1 ug/mL): 0.962 ± 0.075 | NF-kB reporter ([1]; agonist: MPLA […]): 0.943 ± 0.089 | IRF reporter ([2]; agonist: 3'3'-cGAMP 10 ug/mL): 0.972 ± 0.069 | IRF reporter ([2]; agonist: LPS 0.1 ug/mL): 1.31 ± 0.18 | IRF reporter ([2]; agonist: MPLA […]): 1.58 ± 0.27 | viability score [3]: 1.02 (active)

CCN1CCN(CC(O)COc2ccc(C(C)(C)C)cc2C(C)(C)C)CC1.Cl.Cl (stereo not drawn)
NF-kB reporter [1, 4]: 0.72 ± 0.12 | NF-kB reporter ([1]; agonist: LPS 0.1 ug/mL): 0.999 ± 0.08 | NF-kB reporter ([1]; agonist: MPLA […]): 2.1 ± 0.29 | IRF reporter ([2]; agonist: 3'3'-cGAMP 10 ug/mL): 0.96 ± 0.052 | IRF reporter ([2]; agonist: LPS 0.1 ug/mL): 1.24 ± 0.14 | IRF reporter ([2]; agonist: MPLA […]): 2.24 ± 0.24 | viability score [3]: 0.25 (inactive)

COc1cc(C)ccc1NC(=O)Cc1csc(NC(=O)Nc2ccccc2OC)n1
NF-kB reporter [1, 4]: 1.32 ± 0.14 | NF-kB reporter ([1]; agonist: LPS 0.1 ug/mL): 1.02 ± 0.074 | NF-kB reporter ([1]; agonist: MPLA […]): 0.887 ± 0.1 | IRF reporter ([2]; agonist: 3'3'-cGAMP 10 ug/mL): 0.978 ± 0.063 | IRF reporter ([2]; agonist: LPS 0.1 ug/mL): 0.793 ± 0.059 | IRF reporter ([2]; agonist: MPLA […]): 0.818 ± 0.26 | viability score [3]: 1 (active)

CCn1ccc(C(=O)N2CCN(c3cc(C(F)(F)F)nc(C)n3)CC2)n1
NF-kB reporter [1, 4]: 1.27 ± 0.098 | NF-kB reporter ([1]; agonist: LPS 0.1 ug/mL): 1.07 ± 0.092 | NF-kB reporter ([1]; agonist: MPLA […]): 1.01 ± 0.05 | IRF reporter ([2]; agonist: 3'3'-cGAMP 10 ug/mL): 0.637 ± 0.028 | IRF reporter ([2]; agonist: LPS 0.1 ug/mL): 0.744 ± 0.035 | IRF reporter ([2]; agonist: MPLA […]): 0.839 ± 0.11 | viability score [3]: 1 (active)

Cc1ccc(Nc2ccc(NC(=O)C(C)C)cc2)nn1
NF-kB reporter [1, 4]: 0.988 ± 0.042 | NF-kB reporter ([1]; agonist: LPS 0.1 ug/mL): 0.993 ± 0.082 | NF-kB reporter ([1]; agonist: MPLA […]): 1.11 ± 0.07 | IRF reporter ([2]; agonist: 3'3'-cGAMP 10 ug/mL): 1.05 ± 0.048 | IRF reporter ([2]; agonist: LPS 0.1 ug/mL): 1.2 ± 0.26 | IRF reporter ([2]; agonist: MPLA […]): 1.29 ± 0.44 | viability score [3]: 0.981 (active)

COC(CNC(=O)c1cccc(Cl)c1)c1ccccc1C (stereo not drawn)
NF-kB reporter [1, 4]: 0.774 ± 0.038 | NF-kB reporter ([1]; agonist: LPS 0.1 ug/mL): 0.876 ± 0.092 | NF-kB reporter ([1]; agonist: MPLA […]): 0.958 ± 0.075 | IRF reporter ([2]; agonist: 3'3'-cGAMP 10 ug/mL): 0.965 ± 0.059 | IRF reporter ([2]; agonist: LPS 0.1 ug/mL): 1.22 ± 0.23 | IRF reporter ([2]; agonist: MPLA […]): 1.37 ± 0.34 | viability score [3]: 0.999 (active)

COc1ccccc1-c1cc(-c2ccccc2)nc(SCC(N)=O)c1C#N
NF-kB reporter [1, 4]: 1.06 ± 0.17 | NF-kB reporter ([1]; agonist: LPS 0.1 ug/mL): 0.918 ± 0.12 | NF-kB reporter ([1]; agonist: MPLA […]): 0.928 ± 0.073 | IRF reporter ([2]; agonist: 3'3'-cGAMP 10 ug/mL): 0.596 ± 0.02 | IRF reporter ([2]; agonist: LPS 0.1 ug/mL): 1.2 ± 0.18 | IRF reporter ([2]; agonist: MPLA […]): 1.41 ± 0.2 | viability score [3]: 1 (active)

C[C@@H](O[C@H]1OCCN(Cc2nc(=O)[nH][nH]2)[C@H]1c1ccc(F)cc1)c1cc(C(F)(F)F)cc(C(F)(F)F)c1 [Prestw-1600]
NF-kB reporter [1, 4]: 0.345 ± 0.022 | NF-kB reporter ([1]; agonist: LPS 0.1 ug/mL): 0.516 ± 0.058 | NF-kB reporter ([1]; agonist: MPLA […]): 0.333 ± 0.023 | IRF reporter ([2]; agonist: 3'3'-cGAMP 10 ug/mL): 1.64 ± 0.067 | IRF reporter ([2]; agonist: LPS 0.1 ug/mL): 1.23 ± 0.078 | IRF reporter ([2]; agonist: MPLA […]): 0.969 ± 0.13 | viability score [3]: 0.264 (inactive)

CC(C)(C)c1nc(-c2cccc(NS(=O)(=O)c3c(F)cccc3F)c2F)c(-c2ccnc(N)n2)s1
NF-kB reporter [1, 4]: 2.41 ± 0.12 | NF-kB reporter ([1]; agonist: LPS 0.1 ug/mL): 1.77 ± 0.14 | NF-kB reporter ([1]; agonist: MPLA […]): 2.36 ± 0.1 | IRF reporter ([2]; agonist: 3'3'-cGAMP 10 ug/mL): 0.67 ± 0.079 | IRF reporter ([2]; agonist: LPS 0.1 ug/mL): 0.818 ± 0.071 | IRF reporter ([2]; agonist: MPLA […]): 1.1 ± 0.2 | viability score [3]: 0.763 (active)
